# In PubChem BioAssay (Tox21):
# A number with no mark means an inactive call. Results filed as inconclusive are left out. Where a call stands in place of a potency, no number is given. Active and inactive are the calls of the source. Unless noted, the call rests on the fitted dose curve; in most records, active means well fitted curve in the direction sought with a large enough effect in the repeat runs; inconclusive means weak or mixed curves; inactive means no such curve, though single readings can be large; an effect the other way counts as inactive or inconclusive.
# How the values were obtained:
# [1] = qHTS assay to test for compound auto fluorescence at 535 nm (green) in HEK293 cells (AID 720680)
# [2] = qHTS assay to test for compound auto fluorescence at 460 nm (blue) in HEK293 cell free culture (AID 720681)
# Method in brief: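 Blue fluorescence (Ex 405/Em 460 nm, triamterene-equivalent) was read immediately after pin transfer of compound or DMSO into medium (DMEM, 10% FBS) without cells.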
# [3] = qHTS assay to test for compound auto fluorescence at 535 nm (green) in HEK293 cell free culture (AID 720682)
# Method in brief: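 Using fluorescein as calibrant, autofluorescence was quantified at 485/535 nm in cell-free DMEM containing 10% FBS after pintool addition of compound or vehicle.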
# [4] = qHTS assay to test for compound auto fluorescence at 590 nm (red) in HEK293 cell free culture (AID 720683)
# Method in brief: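 Red-channel autofluorescence of compounds in culture medium (DMEM, 10% FBS), no cells, measured at 540/590 nm. Rose Bengal sodium is the reference fluorophore for equivalence.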
# [5] = qHTS assay to test for compound auto fluorescence at 590 nm (red) in HepG2 cell free culture (AID 720684)
# Method in brief: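 Plate contents were MEM with 10% FBS plus test compound or DMSO, no cells. Fluorescence was recorded with 540 nm excitation and 590 nm emission.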
# [6] = qHTS assay to test for compound auto fluorescence at 460 nm (blue) in HepG2 cell free culture (AID 720685)
# Method in brief: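 Compound (23 nL) or DMSO pinned into cell-free MEM with 10% FBS; blue fluorescence read at 405/460 nm excitation/emission, expressed as auto-fluorescence equivalency to triamterene.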
# [7] = qHTS assay to test for compound auto fluorescence at 535 nm (green) in HepG2 cell free culture (AID 720686)
# [8] = qHTS assay to test for compound auto fluorescence at 460 nm (blue) in HepG2 cells (AID 720687)
# Method in brief: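 Blue-channel autofluorescence (Ex/Em 405/460 nm, triamterene-equivalent) was measured after 1 hr compound exposure at 37 C, 5% CO2. Cells were HepG2, plated overnight at 37 C in MEM plus 10% FBS.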
# [9] = qHTS assay to identify small molecule antagonists of the glucocorticoid receptor (GR) signaling pathway - cell viability counter screen (AID 720693); further: nearly all actives have a fitted effect of over 55% in size; further: potency means the concentration at half of the fitted maximal effect
# [10] = qHTS assay for identifying genotoxic compounds that show differential cytotoxicity against isogenic chicken DT40 cell lines with known DNA damage response pathways - wild type cell line (AID 743012); further: nearly all actives have a fitted effect of over 60% in size; further: potency means the concentration at half of the fitted maximal effect
# Method in brief: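 First, wild type DT40 cells were plated at 300 per well and equilibrated about 0.5 h at 37 C/5% CO2. Next, compounds in DMSO were added and exposure lasted 40 h. Finally, CellTiter-Glo was added for 30 min at room temperature and luminescence recorded.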
# [11] = qHTS assay for identifying genotoxic compounds that show differential cytotoxicity against isogenic chicken DT40 cell lines with known DNA damage response pathways - Rev3 mutant cell line (AID 743014); further: nearly all actives have a fitted effect of over 55% in size; further: potency means the concentration at half of the fitted maximal effect
# [12] = qHTS assay for identifying genotoxic compounds that show differential cytotoxicity against isogenic chicken DT40 cell lines with known DNA damage response pathways - Rad54/Ku70 mutant cell line (AID 743015); further: nearly all actives have a fitted effect of over 60% in size; further: potency means the concentration at half of the fitted maximal effect
# [13] = qHTS assay to identify small molecule antagonists of the androgen receptor (AR) signaling pathway - cell viability counter screen (AID 743033; further: nearly all actives have a fitted effect of over 45% in size; further: potency means the concentration at half of the fitted maximal effect)
# [14] = biological target: Androgen receptor (Homo sapiens) (UniProt P10275); assay: qHTS assay to identify small molecule agonists of the androgen receptor (AR) signaling pathway using the MDA cell line (AID 743040; further: nearly all actives have a fitted effect of over 20% in size)
# Method in brief: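 After a 5 h incubation at 37C and 0% CO2, MDA-kb2 reporter cells were dosed with compounds in DMSO and kept 16 h under the same conditions. Luciferase activity was then read as luminescence with ONE-Glo.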
# [15] = qHTS assay to identify small molecule antagonists of the androgen receptor (AR) signaling pathway using the MDA cell line - cell viability counter screen (AID 743041; further: nearly all actives have a fitted effect of over 45% in size; further: potency means the concentration at half of the fitted maximal effect)
# Method in brief: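 R1881-driven MDA-kb2 AR-luc cells, 3,000/well, were dosed with library compounds for 16 h; cell health came from CellTiter-Fluor fluorescence in the reporter wells.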
# [16] = biological target: Androgen receptor (Homo sapiens) (UniProt P10275); assay: qHTS assay to identify small molecule antagonists of the androgen receptor (AR) signaling pathway using the MDA cell line (AID 743042; further: nearly all actives have a fitted effect of over 55% in size; further: potency means the concentration at half of the fitted maximal effect)
# Method in brief: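 Antagonist mode: compounds plus R1881 agonist added to MDA-kb2 AR-luc cells, incubated 16 h at 37C. Luciferase reporter luminescence quantified, with multiplexed CellTiter-Fluor readout for cell viability.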
# [17] = biological target: Androgen receptor (Homo sapiens) (UniProt P10275); assay: qHTS assay to identify small molecule antagonists of the androgen receptor (AR) signaling pathway (AID 743035; active means well fitted inhibition curve with a large enough effect in the signal ratio in the repeat runs, not every such curve was filed as active; the % refers to the signal ratio)
# Method in brief: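 Beta-lactamase FRET read (2 h RT incubation with LiveBLAzer B/G) following 16 h of compound plus R1881 treatment of AR-UAS-bla HEK293 cells, which had been pre-incubated 4 h at 37C.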
# [18] = biological target: Androgen receptor (Homo sapiens) (UniProt P10275); assay: qHTS assay to identify small molecule agonists of the androgen receptor (AR) signaling pathway (AID 743036; active means well fitted activation curve with a large enough effect in the signal ratio in the repeat runs, with a control signal flat, not every such curve was filed as active; the % refers to the signal ratio)
# Method in brief: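 In this Tox21 qHTS, 2,000 HEK293 AR-bla cells per well were incubated with compounds for 16 h at 37C and 5% CO2. Fluorescence intensity was recorded 2 h after adding LiveBLAzer B/G FRET substrate at room temperature.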
# Chain of Androgen receptor (Homo sapiens) (P10275 whole entry, looked up): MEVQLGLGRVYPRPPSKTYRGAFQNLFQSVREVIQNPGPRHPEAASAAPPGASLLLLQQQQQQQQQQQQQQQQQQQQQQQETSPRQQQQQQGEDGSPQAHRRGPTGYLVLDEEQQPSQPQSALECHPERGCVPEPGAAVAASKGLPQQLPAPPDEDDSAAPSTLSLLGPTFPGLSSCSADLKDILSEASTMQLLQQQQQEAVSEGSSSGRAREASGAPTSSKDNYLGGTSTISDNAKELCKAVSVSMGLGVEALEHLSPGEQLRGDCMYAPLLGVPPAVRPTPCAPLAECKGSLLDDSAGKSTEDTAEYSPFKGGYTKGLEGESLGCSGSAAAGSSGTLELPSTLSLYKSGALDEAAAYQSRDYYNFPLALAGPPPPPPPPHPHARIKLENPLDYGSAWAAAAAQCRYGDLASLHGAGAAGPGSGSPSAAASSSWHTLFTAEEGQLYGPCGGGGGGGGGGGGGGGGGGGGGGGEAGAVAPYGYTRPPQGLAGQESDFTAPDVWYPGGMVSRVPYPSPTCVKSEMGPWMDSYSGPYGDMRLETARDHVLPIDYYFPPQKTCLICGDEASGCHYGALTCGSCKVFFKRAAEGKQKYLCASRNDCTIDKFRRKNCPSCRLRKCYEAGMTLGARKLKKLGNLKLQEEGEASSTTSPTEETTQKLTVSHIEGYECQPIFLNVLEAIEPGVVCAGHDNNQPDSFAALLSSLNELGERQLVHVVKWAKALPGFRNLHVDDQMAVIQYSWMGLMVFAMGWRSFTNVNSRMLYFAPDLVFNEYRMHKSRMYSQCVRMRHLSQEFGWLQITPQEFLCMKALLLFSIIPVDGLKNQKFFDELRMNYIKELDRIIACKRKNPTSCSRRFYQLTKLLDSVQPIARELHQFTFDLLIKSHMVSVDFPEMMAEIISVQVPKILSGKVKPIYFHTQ
compound,measurement,setting,value
CCCCCCCCCCCCCCCCCC[N+](C)(C)C,outcome,[1],inactive
same,Potency,[2],inactive
same,outcome,[3],inactive
same,Potency,[4],inactive
same,Potency,[5],inactive
same,Potency,[6],inactive
same,Potency,[7],inactive
same,Potency,[8],inactive
same,Potency,[9],24.6 µM (active)
same,Potency,[10],2.74 µM (active)
same,Potency,[11],1.37 µM (active)
same,Potency,[12],2.74 µM (active)
same,Potency,[13],43.8 µM (active)
same,Potency,[14],inactive
same,Potency,[15],48.7 µM (active)
same,Potency,[16],24.4 µM (active)
[O-][n+]1ccccc1SSc1cccc[n+]1[O-],outcome,[1],inactive
same,Potency,[2],inactive
same,outcome,[3],inactive
same,Potency,[4],inactive
same,Potency,[5],inactive
same,Potency,[6],inactive
same,Potency,[7],inactive
same,Potency,[8],inactive
same,Potency,[9],inactive
same,Potency,[10],0.0596 µM (active)
same,Potency,[11],0.0668 µM (active)
same,Potency,[12],0.0841 µM (active)
same,Potency,[13],0.169 µM (active)
same,Potency,[14],inactive
same,Potency,[15],1.56 µM (active)
same,Potency,[16],1.19 µM (active)
CN1CCN(CCC(=O)N2c3ccccc3Sc3ccc(C(F)(F)F)cc32)CC1,outcome,[1],inactive
same,Potency,[2],inactive
same,outcome,[3],inactive
same,Potency,[4],inactive
same,Potency,[5],inactive
same,Potency,[6],inactive
same,Potency,[7],inactive
same,Potency,[8],inactive
same,Potency,[9],inactive
same,Potency,[10],16.8 µM (active)
same,Potency,[11],13.3 µM (active)
same,Potency,[12],21.1 µM (active)
same,Potency,[13],inactive
same,Potency,[17],inactive
same,Potency,[18],inactive
same,Potency,[14],inactive
same,Potency,[15],inactive
same,Potency,[16],inactive
Clc1ccc2cc3ccccc3cc2c1,outcome,[1],inactive
same,Potency,[2],inactive
same,outcome,[3],inactive
same,Potency,[4],inactive
same,Potency,[5],inactive
same,Potency,[6],inactive
same,Potency,[7],inactive
same,Potency,[8],inactive
same,Potency,[9],inactive
same,Potency,[10],inactive
same,Potency,[11],inactive
same,Potency,[12],inactive
same,Potency,[13],inactive
same,Potency,[18],inactive
same,Potency,[14],inactive
same,Potency,[15],inactive
Cc1c(C)c2c(c(C)c1OC(=O)CCC(=O)O)CC[C@@](C)(CCC[C@H](C)CCC[C@H](C)CCCC(C)C)O2,outcome,[1],inactive
same,Potency,[2],inactive
same,outcome,[3],inactive
same,Potency,[4],inactive
same,Potency,[5],inactive
same,Potency,[6],inactive
same,Potency,[7],inactive
same,Potency,[8],inactive
same,Potency,[9],26.8 µM (active)
same,Potency,[10],inactive
same,Potency,[11],inactive
same,Potency,[12],inactive
same,Potency,[13],inactive
same,Potency,[15],inactive
CC(=O)OCC(C)OC(C)=O (centres undefined),outcome,[1],inactive
same,Potency,[2],inactive
same,outcome,[3],inactive
same,Potency,[4],inactive
same,Potency,[5],inactive
same,Potency,[6],inactive
same,Potency,[7],inactive
same,Potency,[8],inactive
same,Potency,[9],inactive
same,Potency,[10],inactive
same,Potency,[11],inactive
same,Potency,[12],inactive
same,Potency,[13],inactive
same,Potency,[15],inactive
Cc1cc(C2CCCCC2)n(O)c(=O)c1,"fluorescence, % of fluorescein",[1],0.0799% [at 18.6 µM]
same,"fluorescence, % of fluorescent control",[2],-0.0092% [at 18.6 µM]
same,activity change,[3],0.0414% [at 18.6 µM]
same,"fluorescence, % of fluorescent control",[4],0.0163% [at 18.6 µM]
same,"fluorescence, % of Rose Bengal",[5],-0.0195% [at 18.6 µM]
same,"fluorescence, % of fluorescent control",[6],0.0075% [at 18.6 µM]
same,"fluorescence, % of fluorescein control",[7],0.005% [at 18.6 µM]
same,"fluorescence, % of fluorescent control",[8],0.0031% [at 18.6 µM]
same,Potency,[9],inactive
same,Potency,[10],1.43 µM (active)
same,Potency,[11],1.14 µM (active)
same,Potency,[12],2.54 µM (active)
same,Potency,[13],inactive
same,Potency,[15],inactive
Cc1cc(O)c(C(C)(C)C)cc1C(C)(C)C,outcome,[1],inactive
same,Potency,[2],inactive
same,outcome,[3],inactive
same,Potency,[4],inactive
same,Potency,[5],inactive
same,Potency,[6],inactive
same,Potency,[7],inactive
same,Potency,[8],inactive
same,Potency,[9],43.6 µM (active)
same,Potency,[10],10.9 µM (active)
same,Potency,[11],6.86 µM (active)
same,Potency,[12],13.7 µM (active)
same,Potency,[13],21.9 µM (active)
same,Potency,[14],inactive
same,Potency,[15],43.3 µM (active)
same,Potency,[16],54.5 µM (active)
COc1cc(-c2ccc(N=C=O)c(OC)c2)ccc1N=C=O,outcome,[1],inactive
same,Potency,[2],inactive
same,outcome,[3],inactive
same,Potency,[4],inactive
same,Potency,[5],inactive
same,Potency,[6],inactive
same,Potency,[7],inactive
same,Potency,[8],inactive
same,Potency,[9],inactive
same,Potency,[10],inactive
same,Potency,[11],inactive
same,Potency,[12],inactive
same,Potency,[13],inactive
same,Potency,[15],inactive
CCCCCCCCCCCC(=O)NCCCN(C)C,outcome,[1],inactive
same,Potency,[2],inactive
same,outcome,[3],inactive
same,Potency,[4],inactive
same,Potency,[5],inactive
same,Potency,[6],inactive
same,Potency,[7],inactive
same,Potency,[8],inactive
same,Potency,[9],30.9 µM (active)
same,Potency,[10],6.11 µM (active)
same,Potency,[11],10.9 µM (active)
same,Potency,[12],6.86 µM (active)
same,Potency,[13],43.6 µM (active)
same,Potency,[14],inactive
Cc1cc(N)c(S(=O)(=O)O)cc1Cl,outcome,[1],inactive
same,Potency,[2],inactive
same,outcome,[3],inactive
same,Potency,[4],inactive
same,Potency,[5],inactive
same,Potency,[6],inactive
same,Potency,[7],inactive
same,Potency,[8],inactive
same,Potency,[9],inactive
same,Potency,[10],inactive
same,Potency,[11],inactive
same,Potency,[12],inactive
same,Potency,[13],inactive
same,Potency,[15],inactive
CSc1ccc(C(=O)c2[nH]c(=O)[nH]c2C)cc1,outcome,[1],inactive
same,Potency,[2],inactive
same,outcome,[3],inactive
same,Potency,[4],inactive
same,Potency,[5],inactive
same,Potency,[6],inactive
same,Potency,[7],inactive
same,Potency,[8],inactive
same,Potency,[9],inactive
same,Potency,[10],inactive
same,Potency,[11],inactive
same,Potency,[12],inactive
same,Potency,[13],inactive
same,Potency,[15],inactive
OCCN1CCN(CC/C=C2/c3ccccc3Sc3ccc(C(F)(F)F)cc32)CC1,outcome,[1],inactive
same,Potency,[2],inactive
same,outcome,[3],inactive
same,Potency,[4],inactive
same,Potency,[5],inactive
same,Potency,[6],inactive
same,Potency,[7],inactive
same,Potency,[8],inactive
same,Potency,[9],inactive
same,Potency,[10],9.44 µM (active)
same,Potency,[11],13.3 µM (active)
same,Potency,[12],11.9 µM (active)
same,Potency,[13],19 µM (active)
same,Potency,[14],inactive
